# High-throughput results from PubChem BioAssay.
# PKM2 act = qHTS Assay for Activators of Human Muscle isoform 2 Pyruvate Kinase; AID 1631, 2009; Potency, µM (titrated, usually from 57.5 µM), for inactives: at the highest dose activation, actives largely listed as activators; Pyruvate kinase PKM (Homo sapiens), P14618; purified PKM2, Kinase-Glo ATP luminescence, activation; response scale: 0% is enzyme alone, no compound; 260,000 tested, 0.34% active; note: potency is the fitted concentration of half-maximal effect; % is set by controls: 0 for no effect and ±100 for the full control effect; nearly all actives have a fitted effect of over 55% in size
# Target sequence (P14618 whole entry, looked up, canonical isoform): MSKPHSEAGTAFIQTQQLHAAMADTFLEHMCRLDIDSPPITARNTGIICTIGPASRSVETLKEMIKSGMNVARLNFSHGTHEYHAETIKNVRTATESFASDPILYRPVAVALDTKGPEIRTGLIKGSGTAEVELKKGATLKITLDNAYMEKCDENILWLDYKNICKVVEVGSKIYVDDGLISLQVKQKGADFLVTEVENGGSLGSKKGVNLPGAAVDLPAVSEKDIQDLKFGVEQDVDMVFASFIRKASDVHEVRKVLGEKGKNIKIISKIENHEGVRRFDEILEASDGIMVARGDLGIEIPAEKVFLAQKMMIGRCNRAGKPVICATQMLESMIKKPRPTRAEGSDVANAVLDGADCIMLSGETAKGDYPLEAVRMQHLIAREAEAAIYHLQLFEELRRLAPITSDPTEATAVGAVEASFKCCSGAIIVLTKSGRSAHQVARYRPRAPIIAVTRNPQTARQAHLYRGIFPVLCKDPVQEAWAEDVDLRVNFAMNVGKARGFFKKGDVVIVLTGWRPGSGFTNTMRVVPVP
#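 ATP formation by purified human PK-M2, quantified via coupled luciferase luminescence after 1 h at room temperature with 0.1 mM ADP and 0.5 mM PEP final.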
# IL2 activator = qHTS of IL-2 Activators. AID 652025, 2013. IL-2 activation reporter assay, cell-based qHTS; stimulated with anti-CD3/CD4/CD28 beads; in transgenic mouse T cells. 360,000 tested, 0.065% active. activation, % (series mostly up to about 46 µM); in the data active = activation above about 50%; inconclusive = mostly about 30% to 49%; note: 0% is about no effect
#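 EGFP and DsRed fluorescence is measured by plate cytometry in unstimulated transgenic mouse T cells exposed to compound for 60 minutes, then stimulated 18 hours at 37 degrees C with anti-CD3/anti-CD4 beads plus anti-CD28.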
# USP2a block = qHTS Assay for Inhibitors of Ubiquitin-specific Protease USP2a Using CHOP2 as the Reporter | Ubiquitin carboxyl-terminal hydrolase 2 (Homo sapiens), O75604 | USP2 core, Ub-CHOP2 coupled fluorogenic reporter, 485/531 | Potency, µM (titrated, usually from 38.3 µM), inactives show at the top dose activity change, negative = inhibition, hits mostly inhibitors | 330,000 tested, 0.01% active | AID 463254, 2010;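 note: potency is the fitted concentration of half-maximal effect; plate controls were DMSO wells for no effect and full inhibition by NEM control for full effect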
#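 Cell-free coupled assay: 10nM USP2 core preincubated 30min RT with compound in Tris-HCl pH 8.0/CaCl2/CHAPS buffer, then 25nM Ub-CHOP2 and 25nM reporter substrate; fluorescence (Ex 485/Em 531) read after 60min RT, normalized to NEM inhibition, concentration-response curves fitted.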
# a7 integrin act = qHTS for Activators of Integrin-Mediated Alleviation for Muscular Dystrophy; AID 624291, 2012; Potency, µM (doses to about 38.3 µM), for inactives: at the highest dose activation, hits mostly activators; alpha7betagal myoblasts, beta-gal FDG fluorescence, 48 h; 350,000 tested, 0.064% active;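 note: potency is the fitted concentration of half-maximal effect; 100% = response of the positive control SU9516; nearly all actives have a fitted effect of over 60% in size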
#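 alpha7betagal+/- myoblasts (passage 13, 250/well) treated 48 h at 37C with compounds at 1:260 dilution of DMSO stock. Lysed, then beta-galactosidase activity read as FDG fluorescence (ex 480/em 540) after 30 min, with pre-read for autofluorescence.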
# ClpP mod = qHTS Assay for Activators of ClpP; 340,000 tested, 1.9% active; Potency, µM (highest dose often 57.5 µM), for the others: at the top dose activity change, negative = active; ATP-dependent Clp protease proteolytic subunit (Bacillus subtilis (strain 168)), P80244; purified B. subtilis ClpP, FRET peptide cleavage, 20 min; active = well fitted falling curve with a large enough effect; inconclusive = small, poorly fitted or top-dose-only effect; inactive = no such curve, though single readings can be large or run the other way; note: potency is the fitted concentration of half-maximal effect; the source files actives as falling curves though it sought activators and does not explain the sign; nearly all actives have a fitted effect of over 65% in size
# Target sequence (P80244 whole entry, looked up): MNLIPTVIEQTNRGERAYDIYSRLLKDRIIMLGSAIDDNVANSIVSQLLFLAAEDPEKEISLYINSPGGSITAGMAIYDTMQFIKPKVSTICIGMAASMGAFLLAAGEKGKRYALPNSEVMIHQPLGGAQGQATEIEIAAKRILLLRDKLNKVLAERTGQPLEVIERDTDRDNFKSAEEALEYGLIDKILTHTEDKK
#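 FRET quenching reversal measured ClpP activation: 10 microg/mL B. subtilis ClpP at pH 8 with the FRET-FV decapeptide, read at 430 nm after 320 nm excitation. The 20-min minus 0-min signal was scaled between DMSO/no-enzyme wells and ADEP (5.8 microM final).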
# Pin1 inh = qHTS Assay to Find Inhibitors of Pin1 | AID 504891, 2011 | 390,000 tested, 0.009% active | Potency, µM (highest dose often 115 µM), for inactives: at the highest dose activity, negative = inhibition, most hits filed as inhibitors | Pin1 FP peptide displacement, HiFluor488, 10 min | Peptidyl-prolyl cis-trans isomerase NIMA-interacting 1 (Homo sapiens), Q13526; active = well fitted inhibition curve with a large enough effect in the polarisation, with a control signal flat, not every such curve was filed as active; inconclusive = small, poorly fitted or top-dose-only effect, or effect the other way, or a change in a side signal; inactive = no such curve, though single readings can be large or run the other way; the % refers to the polarisation; note: potency is the fitted concentration of half-maximal effect; % is set by controls: 0 for no effect and ±100 for the full control effect
# The depositor's hits bear a star; ? = inconclusive; / = no result given; [ ] = another dose, or the depositor's remark. Only some compounds are listed: those with a hit (about 1.9% of all), similar ones and a draw of the others. Unless noted, calls come from the whole dose curve; as a rule, active = well fitted curve in the direction sought with a large enough effect; inconclusive = small, poorly fitted or top-dose-only effect, or another doubt; inactive = no such curve, though single readings can be large; an effect the other way counts as inactive or inconclusive.
SMILES,PKM2 act,IL2 activator,USP2a block,a7 integrin act,ClpP mod,Pin1 inh
CSc1ccc(CNCCCSc2ncccn2)cc1,0%,1,-8%,-34%,8.9µM*,8%
CCOC(=O)C1CCCN(S(=O)(=O)c2ccc(Cl)nc2)C1 (stereo not given),/,-2,0%,5%,22µM*,4%
Cc1cccc(S(=O)(=O)c2c(N)n(-c3ccccc3)c3nc4ccccc4nc23)c1,22%,-4,1%,?,14µM*,-2%
CCOc1cc2[nH]c(=O)n(CCCCCC(=O)NC(C)CC)c(=O)c2cc1OCC (stereo not given),/,/,/,/,5%,-3%
Cc1ccc(CNC(=O)Nc2ccccc2)cc1,0%,-1,3%,3%,-1%,5%
O=C(/C=C/c1ccc2c(c1)OCO2)NCCSCc1cccc(Cl)c1,5%,-1,-1%,7%,32µM*,-1%
COc1ccc(S(=O)(=O)c2c(N)n(Cc3ccco3)c3nc4ccccc4nc23)cc1,28µM*,-1,2%,-41%,16µM*,?
CCOc1ccc(Nc2oc(-c3ccc(Cl)cc3)nc2C#N)cc1,0%,2,0%,-18%,?,?
OC(CNCc1ccco1)COc1ccccc1 (stereo not given),-2%,-5,4%,-28%,14µM*,-5%
O=C1Nc2ccccc2/C1=C/C(=O)c1cccs1,8%,-4,1%,-45%,32µM*,2%
Cc1ccc[n+](CC(=O)c2cc3ccccc3oc2=O)c1,26%,-1,1%,-9%,?,-4%
Nc1c(N=Nc2ccc([N+](=O)[O-])cc2)c(S(=O)(=O)O)cc2cc(S(=O)(=O)O)c(/C=C/c3ccccc3)c(O)c12,/,/,/,/,2%,/
Cc1cc2c(cc1S(=O)(=O)Nc1cccc(F)c1)n(C)c(=O)c(=O)n2C,2µM*,-4,3%,-7%,0%,-4%
CCOC(=O)c1ccc2[nH]c(C)c(CCC(C)=O)c(=O)c2c1,15%,0,2%,14%,?,-3%
COC(=O)Cn1c(=NC(=O)c2nc3ccccc3s2)sc2cc(S(N)(=O)=O)ccc21,16%,-1,1%,-16%,22µM*,-4%
CC(=O)Nc1ccccc1OC1=N[S+](=O)([O-])c2ccccc21,/,/,/,/,/,1%
CC(=O)C(C)Oc1cc(C)cc2oc(=O)c(C)c(C)c12 (stereo not given),-4%,-3,-1%,?,3.2µM*,-2%
CCCCCCCCCCCCCCCC[n+]1ccc(C)c2ccccc21,/,/,/,/,-16%,/
COC(=O)CC1c2ccccc2C(Cc2ccc(OC)cc2)C(C)N1C(=O)OC (stereo not given),-6%[11.5 µM],/,/,/,/,/
CN(C)C(=O)COc1ccccc1C(=O)OCC(=O)Nc1ccc(Oc2ccc(Br)cc2)cc1,/,/,/,/,-5%,/
CC1CC=CC2C1C(=O)N(Cc1ccccc1)C2c1cccc([N+](=O)[O-])c1 (stereo not given),/,/,/,/,/,-2%
CCOC(=O)c1ccc(-c2cccc(-c3cc(=O)oc4cc(OC)cc(OC)c34)c2)cc1,/,-1,1%,-7%,20µM*,-1%
CCCc1cc(-n2ccnc2C)n2c(nc3ccccc32)c1C#N,/,-2,/,-23%,/,8%
CC(=O)Nc1ccc(S(=O)(=O)N2CCCN(S(=O)(=O)c3ccc4c(c3)OCCO4)CC2)cc1,/,/,/,/,/,2%
Cc1cc2c(s1)c1cnn(Cc3c(F)c(F)c(C(F)(F)F)c(F)c3F)c(=O)c1n2C,/,/,/,/,/,1%
SMILES,PKM2 act,IL2 activator,USP2a block,a7 integrin act,ClpP mod,Pin1 inh
C[C@@H]1C(=O)N(S(=O)(=O)c2ccccc2[N+](=O)[O-])[C@H]1c1ccc(-c2ccccc2)cc1,/,/,/,/,/,-14%
CC(=O)OCC(NC(=O)C(COCc1ccccc1)NC(=O)OC(C)(C)C)C1OC(n2cc(C)c(=O)[nH]c2=O)C(OC(C)=O)C1OC(C)=O (stereo not given),/,/,/,/,/,2%
Cc1ccc(C2C3=C(CCCC3=O)Nc3nc(SCC(=O)NCc4ccco4)[nH]c(=O)c32)cc1 (stereo not given),7%,0,1%,22%,20µM*,3%
COc1cccc(NC(=O)CSc2ccc(-c3ccco3)nn2)c1,3.2µM*,-2,-1%,-11%,-6%,2%
Cc1c(Cl)cccc1NC(=O)CSc1nc(=O)n(CCN2CCOCC2)c2c1CCC2,/,/,/,/,-7%,-5%
O=C(NC1CCCC1)c1cccc(Cn2cc([N+](=O)[O-])cn2)c1,3%,-3,2%,4%,16µM*,4%
COc1ccc(-c2cc(C(F)(F)F)nc(N3CCCCCC3)n2)cc1,-3%,0,-1%,14%,22µM*,0%
Cn1c(CCNC(=O)c2ccco2)nc2cc(NS(=O)(=O)c3ccc(Cl)cc3)ccc21,16µM*,-2,4%,34%[7.66 µM],0%,-3%
COc1cc2c(cc1OC)-c1cc(NC3CCCCCC3)nc(=O)n1CC2,14%,-4,3%,-7%,25µM*,-6%
COc1ccccc1CCC(=O)O,/,/,/,/,-4%,/
COc1cc2[nH]c3c(=O)n(CCN(C(C)C)C(C)C)cnc3c2cc1OC,1%,-1,-8%,?,28µM*,?
O=C1C[C@H](c2ccc3ccccc3c2)N1S(=O)(=O)c1ccccc1[N+](=O)[O-],/,/,/,/,/,-18%
COc1cc2[nH]c(=O)n(CCCCCC(=O)NC3CCCC3)c(=O)c2cc1OC,1%,-1,1%,-12%,/,-14%
COc1cc(C2C(C(=O)c3ccc(C)o3)=C(O)C(=O)N2CCCn2ccnc2)cc(OC)c1OC (stereo not given),2%,0,2%,22%,25µM*,-7%
O=C(NCc1ccccc1)C1CCN(c2nc(-c3ccc(Br)cc3)cs2)CC1,/,/,/,/,/,15%
CCN(CC)C(=O)Cn1cc(S(=O)(=O)CC(=O)Nc2ccc(F)cc2F)c2ccccc21,6%,-5,1%,-4%,-5%,0%
O=C(Nc1nc2ccc(SC(F)F)cc2s1)c1ccc(NS(=O)(=O)c2ccc(F)c(F)c2)cc1,-2%,-1,-5%,-8%,32µM*,14%
O=C(Nc1ccccc1)N1N=C(c2cccs2)CC1c1cccs1 (stereo not given),-5%,0,-12%,9%,32µM*,2%
COc1cccc(CCn2c(N)cc(=O)[nH]c2=S)c1OC,/,/,/,/,2%,-3%
COc1cccc(/C=C/C(=O)OCC(=O)c2c(N)n(C)c(=O)n(C)c2=O)c1,/,-2,0%,-30%,25µM*,0%
O=C(CSc1nnc(CNC(=O)c2ccccc2)o1)NCc1ccccc1Cl,4%,-3,4%,-13%,32µM*,-5%
